Test results: PubChem BioAssay (Tox21)
Several values for one entry are separate records, joined by “and”; a condition that tells them apart may be missing. Identical values can stand only once. Inconclusive results are not listed. Activity calls are given as the source filed them. Unless noted, calls come from the whole dose curve; as a rule, active = well fitted curve in the direction sought with a large enough effect in the repeat runs; inconclusive = weak or mixed curves; inactive = no such curve, though single readings can be large; an effect the other way counts as inactive or inconclusive.

Key:
[1] = qHTS assay to identify small molecule agonists of the estrogen receptor alpha (ER-alpha) signaling pathway in the presence of an antagonist - cell viability counter screen (AID 1259386);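 note: series mostly up to about 92 µM; cells exposed to compounds for 22 h at 37 °C before the viability read; nearly all actives have a fitted effect of over 30% in size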
In short: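 Using estrogen-depleted VM7Luc4E2 cells, the 15-concentration compound series was applied together with 10.0nM ICI-182,780 and incubated 22hr at 37C/5% CO2. Cell viability was then scored by CellTiter-Fluor.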

[2] = target: Progesterone receptor (Homo sapiens) (UniProt P06401); assay: qHTS assay to identify small molecule agonists of the progesterone receptor (PR) signaling pathway (AID 1346784; calls by dose curve; note: nearly all actives have a fitted effect of over 30% in size; note: potency is the fitted concentration of half-maximal effect)
Sequence of Progesterone receptor (Homo sapiens) (P06401 whole entry, looked up): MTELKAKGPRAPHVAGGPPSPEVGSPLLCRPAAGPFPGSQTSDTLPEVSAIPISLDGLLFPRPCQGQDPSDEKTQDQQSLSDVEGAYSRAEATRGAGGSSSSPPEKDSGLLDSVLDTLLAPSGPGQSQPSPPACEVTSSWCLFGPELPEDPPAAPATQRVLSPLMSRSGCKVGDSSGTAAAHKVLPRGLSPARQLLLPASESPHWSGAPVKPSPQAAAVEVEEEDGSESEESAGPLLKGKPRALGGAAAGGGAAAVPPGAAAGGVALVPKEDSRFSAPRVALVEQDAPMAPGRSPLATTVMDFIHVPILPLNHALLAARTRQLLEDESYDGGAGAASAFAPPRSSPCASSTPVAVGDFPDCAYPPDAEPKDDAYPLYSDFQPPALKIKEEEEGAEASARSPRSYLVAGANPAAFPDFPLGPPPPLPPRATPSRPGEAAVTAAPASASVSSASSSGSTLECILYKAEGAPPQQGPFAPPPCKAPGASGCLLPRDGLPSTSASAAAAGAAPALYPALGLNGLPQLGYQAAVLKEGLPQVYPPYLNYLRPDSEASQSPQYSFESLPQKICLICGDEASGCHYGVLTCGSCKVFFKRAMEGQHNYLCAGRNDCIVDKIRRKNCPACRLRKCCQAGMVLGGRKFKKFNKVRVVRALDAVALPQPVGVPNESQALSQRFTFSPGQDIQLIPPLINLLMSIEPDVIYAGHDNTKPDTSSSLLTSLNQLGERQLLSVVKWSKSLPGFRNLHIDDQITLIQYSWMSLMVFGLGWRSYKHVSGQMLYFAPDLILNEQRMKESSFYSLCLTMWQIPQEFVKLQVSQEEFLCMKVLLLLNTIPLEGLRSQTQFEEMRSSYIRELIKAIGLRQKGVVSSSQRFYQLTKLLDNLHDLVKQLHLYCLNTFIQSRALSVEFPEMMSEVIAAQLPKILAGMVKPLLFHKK
In short: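 HEK 293T PR-UAS-bla reporter cells, 2% charcoal-stripped FBS; 6 hr settle at 37C/5% CO2, compound (DMSO) 16 hr, LiveBLAzer B/G FRET substrate 2 hr RT, fluorescence intensity read.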

[3] = qHTS assay to identify small molecule antagonists of the TGF-beta/Smad signaling pathway - cell viability counter screen (AID 1346824); note: nearly all actives have a fitted effect of over 50% in size
In short: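 Cytotoxicity counter-screen run in the same wells as the beta-lactamase Smad reporter read: CellTiter-Glo luminescence after 30 min at room temperature. HEK 293T SBE-bla cells had 5 hr compound exposure at 37 C with TGF-beta1 (0.25 ng/mL stock).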

[4] = qHTS assay to identify small molecule agonists of the TGF-beta/Smad signaling pathway - cell viability counter screen (AID 1346829); note: top concentration of the series differs between compounds; nearly all actives have a fitted effect of over 45% in size
In short: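 Same-well cytotoxicity: CellTiter-Glo added after the 2 hr room-temperature beta-lactamase substrate step, luminescence measured 30 min later; cells had 5 hr of compound at 37 C.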

[5] = Human pregnane X receptor (PXR) small molecule agonists, qHTS cell viability counter screen (AID 1346977); note: nearly all actives have a fitted effect of over 50% in size; note: potency is the fitted concentration of half-maximal effect
In short: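 Fluorescence read-out (CellTiter-Fluor) of viability in PXR-Luc HepG2 cells, multiplexed with the luciferase agonist read. Compounds in DMSO added after 5hr plating; 24hr total exposure at 37C, 5% CO2.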

[6] = Caspase-3/7 induction in HepG2 cells by small molecules, qHTS assay (AID 1346978); note: nearly all actives have a fitted effect of over 15% in size; note: potency is the fitted concentration of half-maximal effect
In short: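 Caspase-3/7 induction was measured by Caspase-Glo 3/7 luminescence (30 min, room temperature) after a 17 hr compound exposure of wild-type HepG2 cells seeded at 2,000 per well and pre-incubated 5 hr.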

[7] = Caspase-3/7 induction in CHO-K1 cells by small molecules, qHTS assay (AID 1346980); note: nearly all actives have a fitted effect of over 15% in size
In short: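 Luminescent Caspase-Glo 3/7 read (30min, room temperature) quantified apoptosis induction. Cells were wild-type CHO-K1, treated with compound for 17hr at 37 C and 5% CO2.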

[8] = target: Nuclear receptor subfamily 1 group I member 2 (Homo sapiens) (UniProt O75469); assay: Human pregnane X receptor (PXR) small molecule agonists, qHTS assay (AID 1346982); note: nearly all actives have a fitted effect of over 35% in size; note: potency is the fitted concentration of half-maximal effect
Sequence of Nuclear receptor subfamily 1 group I member 2 (Homo sapiens) (O75469 whole entry, looked up): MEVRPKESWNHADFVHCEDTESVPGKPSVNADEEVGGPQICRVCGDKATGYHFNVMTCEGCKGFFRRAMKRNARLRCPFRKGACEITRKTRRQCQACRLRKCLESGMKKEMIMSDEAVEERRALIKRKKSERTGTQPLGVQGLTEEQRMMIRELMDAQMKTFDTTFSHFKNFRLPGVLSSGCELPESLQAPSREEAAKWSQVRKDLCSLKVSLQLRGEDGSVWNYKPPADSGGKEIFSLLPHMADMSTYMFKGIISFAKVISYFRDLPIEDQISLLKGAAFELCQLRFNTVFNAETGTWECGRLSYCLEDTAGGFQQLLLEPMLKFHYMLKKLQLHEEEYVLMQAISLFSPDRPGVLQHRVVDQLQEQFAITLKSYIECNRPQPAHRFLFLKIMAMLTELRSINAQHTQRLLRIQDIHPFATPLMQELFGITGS
In short: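 Tox21 qHTS; PXR-Luc HepG2; compounds pinned from DMSO; 24 hr, 37 C; ONE-Glo luciferase detection, 30 min room temperature.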

[9] = target: Nuclear receptor subfamily 1 group I member 2 (Rattus norvegicus) (UniProt Q9R1A7); assay: Rat pregnane X receptor (rPXR) activation by small molecules, qHTS assay (AID 1346983); details: rPXR luciferase reporter cells, One-Glo luminescence, 24 h; max activation: stronger effect = higher value; note: nearly all actives have a fitted effect of over 20% in size; note: potency is the fitted concentration of half-maximal effect
Sequence of Nuclear receptor subfamily 1 group I member 2 (Rattus norvegicus) (Q9R1A7 whole entry, looked up): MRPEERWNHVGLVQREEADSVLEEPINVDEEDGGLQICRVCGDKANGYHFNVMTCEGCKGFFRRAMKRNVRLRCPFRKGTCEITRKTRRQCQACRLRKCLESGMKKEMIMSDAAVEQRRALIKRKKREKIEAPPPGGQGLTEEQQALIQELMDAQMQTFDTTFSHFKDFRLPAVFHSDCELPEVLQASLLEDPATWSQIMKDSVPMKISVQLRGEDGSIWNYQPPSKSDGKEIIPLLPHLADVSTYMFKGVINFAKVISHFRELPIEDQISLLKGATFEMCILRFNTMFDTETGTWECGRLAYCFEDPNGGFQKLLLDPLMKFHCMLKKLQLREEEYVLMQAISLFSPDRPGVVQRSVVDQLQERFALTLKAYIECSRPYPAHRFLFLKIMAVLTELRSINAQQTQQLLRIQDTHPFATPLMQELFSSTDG
In short: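 Luminescent readout (One-Glo luciferase, 30 min room temperature) followed 24 hr compound treatment at 37 C of rPXR cells plated 2,000 per well and preincubated 5hr; qHTS format with compounds delivered in DMSO.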

[10] = target: Nuclear receptor subfamily 1 group I member 2 (Homo sapiens) (UniProt O75469); assay: CYP3A4 induction through human pregnane X receptor (PXR) by small molecules, qHTS assay (AID 1346984); note: nearly all actives have a fitted effect of over 40% in size; note: potency is the fitted concentration of half-maximal effect
In short: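 Cells (DPX-2; HepG2 with PXR element plus CYP3A4-promoter luciferase) settled 5hr, then were treated 24hr at 37C. A 3hr, 3uM-final Luciferin-IPA step preceded luminescence measurement with One-Glo.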

[11] = target: Nuclear receptor subfamily 1 group I member 2 (Homo sapiens) (UniProt O75469); assay: Human pregnane X receptor (PXR) activation by small molecules, qHTS assay (AID 1346985); note: nearly all actives have a fitted effect of over 40% in size; note: potency is the fitted concentration of half-maximal effect
In short: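 DPX-2 cells (HepG2 co-transfected with a PXR response element and a CYP3A4-promoter luciferase construct) were seeded at 2,000 per well, rested 5 hr at 37C, then exposed to DMSO-dissolved compounds for 24 hr. Activation was read as luciferase luminescence.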

[12] = target: Cytochrome P450 2D6 (Homo sapiens) (UniProt P10635); assay: Cytochrome P450 Family 2 Subfamily D Member 6 (CYP2D6) small molecule antagonists: luciferase reporter qHTS assay (AID 1671196); note: nearly all actives have a fitted effect of over 50% in size; note: potency is the fitted concentration of half-maximal effect; for activity change, negative = inhibition: series mostly up to about 120 µM
Sequence of Cytochrome P450 2D6 (Homo sapiens) (P10635 whole entry, looked up): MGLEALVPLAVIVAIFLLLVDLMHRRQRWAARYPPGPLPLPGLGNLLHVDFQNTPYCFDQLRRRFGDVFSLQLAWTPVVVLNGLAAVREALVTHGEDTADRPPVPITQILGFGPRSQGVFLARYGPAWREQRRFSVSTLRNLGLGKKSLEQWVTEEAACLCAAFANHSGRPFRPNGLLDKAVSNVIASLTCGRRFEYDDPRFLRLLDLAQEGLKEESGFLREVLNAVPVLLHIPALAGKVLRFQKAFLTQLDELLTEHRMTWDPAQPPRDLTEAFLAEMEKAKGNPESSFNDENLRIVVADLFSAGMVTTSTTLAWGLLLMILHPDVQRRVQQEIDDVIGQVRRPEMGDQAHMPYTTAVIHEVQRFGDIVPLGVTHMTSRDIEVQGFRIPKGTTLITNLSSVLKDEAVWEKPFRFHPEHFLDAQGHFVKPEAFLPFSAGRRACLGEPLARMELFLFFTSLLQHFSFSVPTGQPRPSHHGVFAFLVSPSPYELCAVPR
In short: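 Room-temperature luminescent CYP2D6 activity assay: compound preincubated 10 min with enzyme–substrate mix, NADPH-initiated reaction 1 h, detection reagent 20 min before reading.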

[13] = target: Progesterone receptor (Homo sapiens) (UniProt P06401); assay: qHTS assay to identify small molecule antagonists of the progesterone receptor (PR) signaling pathway (AID 1346795; active = well fitted inhibition curve with a large enough effect in the signal ratio in the repeat runs, not every such curve was filed as active; the % refers to the signal ratio)
In short: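 Beta-lactamase reporter, HEK293T PR-UAS-bla line; 2% charcoal-stripped FBS; 6 hr pre-incubation, 37C/5% CO2. Compound + R5020 1 nM final, 16 hr. LiveBLAzer B/G FRET substrate, 2 hr RT; fluorescence intensity read.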

[14] = qHTS assay to identify small molecule antagonists of the progesterone receptor (PR) signaling pathway - cell viability counter screen (AID 1346798); note: series mostly up to about 92 µM; nearly all actives have a fitted effect of over 50% in size
In short: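 Luminescence readout (CellTiter-Glo, 30 min, RT) of viability in PR-UAS-bla HEK293T cells exposed to compound and R5020 agonist for 16 hr at 37C, 5% CO2; run in the same wells as the beta-lactamase reporter read.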

[15] = qHTS assay to identify small molecule agonists of the progesterone receptor (PR) signaling pathway - cell viability counter screen (AID 1346799; calls by dose curve; note: nearly all actives have a fitted effect of over 45% in size)
In short: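 HEK293T PR-UAS-bla, 3,000 cells/well, 2% charcoal-stripped FBS; 6 h settle, compound 16 h at 37C/5% CO2; LiveBLAzer 2 h RT, then CellTiter-Glo 30 min RT, luminescence read.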

[16] = qHTS assay to identify small molecule agonists of the TGF-beta/Smad signaling pathway (AID 1346859; active = well fitted activation curve with a large enough effect in the signal ratio in the repeat runs, not every such curve was filed as active; the % refers to the signal ratio; note: series mostly up to about 77 µM)
In short: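 Read-out: fluorescence at 460 and 530 nm (405 nm excitation) after a 2 hr room-temperature incubation with beta-lactamase FRET substrate. SBE-bla HEK 293T cells had been treated with test compounds for 5 hr at 37 C.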

[17] = target: Thyrotropin-releasing hormone receptor (Homo sapiens) (UniProt P34981); assay: qHTS assay to identify small molecule antagonists of the thyrotropin-releasing hormone receptor (TRHR) signaling pathway (AID 1346877; active = well fitted inhibition curve with a large enough effect in the repeat runs, not every such curve was filed as active; note: series mostly up to about 51 µM)
Sequence of Thyrotropin-releasing hormone receptor (Homo sapiens) (P34981 whole entry, looked up): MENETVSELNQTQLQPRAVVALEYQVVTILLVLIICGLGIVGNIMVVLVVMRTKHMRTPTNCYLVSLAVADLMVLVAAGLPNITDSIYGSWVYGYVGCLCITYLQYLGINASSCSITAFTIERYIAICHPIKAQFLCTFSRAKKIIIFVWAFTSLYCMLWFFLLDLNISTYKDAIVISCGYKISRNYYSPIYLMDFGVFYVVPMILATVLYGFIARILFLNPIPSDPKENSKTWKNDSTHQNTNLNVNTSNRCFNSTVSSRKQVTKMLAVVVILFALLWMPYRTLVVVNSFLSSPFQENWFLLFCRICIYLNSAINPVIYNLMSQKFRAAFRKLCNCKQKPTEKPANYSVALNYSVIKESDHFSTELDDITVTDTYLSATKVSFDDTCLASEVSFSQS
In short: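 Calcium signal in dye-loaded TRHR/HEK293 cells; compounds added 5 min before TRH (1 nM final); fluorescence monitored 3 min at 1 s steps.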

[18] = Caspase-3/7 induction in CHO-K1 cells by small molecules, qHTS cell viability counter screen (AID 1346979); note: nearly all actives have a fitted effect of over 35% in size; note: potency is the fitted concentration of half-maximal effect
In short: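 CHO-K1 wt, 1,500 cells/well; 5hr pre-incubation 37C/5% CO2; compound pin transfer (DMSO); 16hr exposure; CellTiter-Fluor added, 1hr, fluorescence read.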

[19] = target: Thyrotropin-releasing hormone receptor (Homo sapiens) (UniProt P34981); assay: qHTS assay to identify small molecule agonists of the thyrotropin-releasing hormone receptor (TRHR) signaling pathway (AID 1346891; calls by dose curve;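 note: HEK293 cells expressing TRHR with calcium dye readout; series mostly up to about 58 µM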)
In short: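 HEK293/TRHR cells, 1500 per well, 18 h 37 °C; Ca dye 2 h 37 °C; pin-tool compound addition (agonist mode); kinetic fluorescence 3 min, 1 s reads; 15 concentrations, triplicate.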

[20] = Caspase-3/7 induction in HepG2 cells by small molecules, qHTS cell viability counter screen (AID 1346981); note: series mostly up to about 92 µM; nearly all actives have a fitted effect of over 30% in size
In short: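 After a 5-hr attachment period at 37 C and 5% CO2, wild-type HepG2 cells received compounds in DMSO. Sixteen hours later CellTiter-Fluor was dispensed and the fluorescent signal quantified after a further hour.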
% is set by controls: 0 for no effect and ±100 for the full control effect.

COCc1c(C(C)C)nc(C(C)C)c(/C=C/[C@@H](O)C[C@@H](O)CC(=O)O)c1-c1ccc(F)cc1
active: Potency [6] 2.11 µM and 958 nM | Potency [8] 15 µM and 10.8 µM | Potency [9] 11.2 µM | Potency [10] 3.16 µM | Potency [11] 3.55 µM
inactive: Potency [1] | Potency [2] | outcome [3] | outcome [4] | Potency [5] | outcome [7] | Potency [12]

CC1=C(C=O)C(C)(C)CCC1
active: Potency [8] 27.3 µM
inactive: Potency [1] | Potency [13] | Potency [14] | Potency [15] | outcome [3] | outcome [4] | outcome [16] | outcome [17] | Potency [5] | Potency [6] | Potency [18] | outcome [7] | Potency [12]

CCCCCC=CCC=CCCCCCCCC(=O)OCC
inactive: Potency [1] | Potency [13] | Potency [14] | Potency [15] | outcome [3] | outcome [4] | outcome [16] | outcome [17] | Potency [19] | Potency [5] | Potency [6] | outcome [7] | Potency [20] | max activation [9] -2.8% | Potency [10] | Potency [11] | Potency [12]
active: Potency [8] 29.8 µM

CN(C)CCOC1=Cc2ccccc2Sc2ccc(Cl)cc21
inactive: Potency [1] | Potency [2] | Potency [14] | Potency [15] | outcome [3] | outcome [4] | outcome [16] | Potency [19] | outcome [7] | Potency [20] | Potency [8]
active: Potency [12] 4.36 µM

CC(C)OCC1CO1 (stereo not drawn)
inactive: Potency [1] | Potency [2] | outcome [3] | outcome [4] | outcome [17] | Potency [19] | Potency [5] | Potency [6] | Potency [18] | outcome [7] | Potency [20] | Potency [12]

O=C1OCCN1/N=C/c1ccc([N+](=O)[O-])o1
inactive: Potency [1] | Potency [13] | Potency [14] | Potency [15] | outcome [3] | outcome [4] | outcome [16] | outcome [17] | Potency [6] | outcome [7] | Potency [20] | Potency [8] | max activation [9] -6.39% | Potency [11]

O=C(CCCCCCC(=O)Nc1ccccc1)NO
active: Potency [5] 8.41 µM | Potency [6] 4.22 µM | Potency [18] 13.3 µM | Potency [8] 7.5 µM | Potency [12] 5.49 µM
inactive: Potency [1] | Potency [2] | Potency [14] | Potency [15] | outcome [3] | outcome [4] | outcome [16] | Potency [19] | max activation [9] -13.8% | Potency [10] | Potency [11]

CCCOc1ccc(S(=O)(=O)N2CCN(CC)CC2)cc1-c1nc2c(CC)n(Cc3ccccn3)nc2c(=O)[nH]1
active: Potency [8] 10.9 µM
inactive: Potency [1] | Potency [2] | Potency [15] | outcome [3] | outcome [17] | Potency [19] | Potency [18] | outcome [7] | Potency [12]

CC(C)c1nnc2ccc(-c3ocnc3-c3cc(F)ccc3F)cn12
active: Potency [8] 48.6 µM
inactive: Potency [1] | Potency [2] | outcome [3] | outcome [4] | outcome [17] | Potency [5] | Potency [6] | Potency [18] | outcome [7] | Potency [20]

COC(OC)(C(=O)c1ccccc1)c1ccccc1
inactive: Potency [1] | Potency [2] | Potency [14] | Potency [15] | outcome [3] | outcome [4] | outcome [17] | Potency [19] | Potency [5] | Potency [18] | outcome [7]
active: Potency [8] 24.3 µM

[O]=[Bi]
inactive: activity change, negative = cytotoxicity [1] -3.93% [at 8.39 µM] | activation [2] 4.47% [at 8.39 µM] | activity change, negative = cytotoxicity [15] 0% [at 8.39 µM] | viability change, negative = cytotoxic [3] -10.5% [at 6.97 µM] | activity change, negative = cytotoxicity [4] -9.02% [at 6.97 µM] | activation [16] 2.8% [at 6.97 µM] | activity, negative = inhibition [17] 3.48% [at 4.65 µM] | activation [19] -0.278% [at 5.23 µM] | activity change, negative = cytotoxicity [5] 1.27% [at 8.39 µM] | caspase activation [6] -1.09% [at 8.39 µM] | activity change, negative = cytotoxicity [18] -0.807% [at 8.39 µM] | caspase-3/7 activation [7] -0.359% [at 8.39 µM] | activity change, negative = cytotoxicity [20] -1.33% [at 8.39 µM] | activation [8] 1.61% [at 8.39 µM] | activity change, negative = inhibition [12] -0.389% [at 10.5 µM]

CC(=O)[C@H]1CC[C@H]2[C@@H]3C[C@H](C)C4=CC(=O)CC[C@]4(C)[C@H]3[C@@H](O)C[C@]12C
active: Potency [2] 0.0067 µM | Potency [8] 13.3 µM | Potency [9] 2.51 µM
inactive: Potency [1] | outcome [3] | outcome [4] | outcome [16] | outcome [17] | Potency [19] | Potency [5] | Potency [6] | outcome [7] | Potency [20] | Potency [10] | Potency [11] | Potency [12]

CCCCCCCCCCCCCCC[C@H](O)[C@@H](N)CO
inactive: Potency [1] | Potency [2] | Potency [15] | outcome [3] | outcome [16] | outcome [17] | Potency [19] | Potency [5] | Potency [18] | outcome [7] | Potency [8] | max activation [9] 0.49% | Potency [10] | Potency [11]

CCCc1c(OCCCOc2ccc(OCC(=O)O)cc2)ccc(C(C)=O)c1O
inactive: Potency [1] | Potency [2] | Potency [15] | outcome [3] | Potency [5] | Potency [6] | outcome [7] | Potency [12]

NCC1CCCC(CN)C1 (stereo not drawn)
active: Potency [12] 14.2 µM
inactive: Potency [1] | Potency [13] | Potency [14] | Potency [15] | outcome [3] | outcome [4] | outcome [16] | outcome [17] | Potency [5] | Potency [6] | Potency [18] | Potency [20] | Potency [8]
